Of roughly 7,900 targets only a part is listed; those with a hit were picked by preference. About 0.6% of all pairs of compound and target were hits.
Experiments:
Assay in all cases: log2 fold change, soluble protein after heating vs DMSO (PISA); higher = thermal stabilisation; K562 cells, 10 uM, 30 min; active = over 0.2 and 3.5 SD of the protein, either way, in both replicates (recomputed)
bafetinib = compound: Cc1ccc(NC(=O)c2ccc(CN3CC[C@H](N(C)C)C3)c(C(F)(F)F)c2)cc1Nc1nccc(-c2cncnc2)n1 [bafetinib]
Procedure, shortened: (§1)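 For each measurement, 10 μM compound was applied for 30 min to K562 cells at 2×10^6 cells/mL. Aliquots were heated for 3 min across 48°C-58°C, pooled, and extracted in PBS with 0.5% NP-40 at 4°C; the supernatant after 21,000xg for 90 min was soluble protein. This was quantified by TMTpro 16plex LC-MS/MS with channel sums equalised, and thermal stability was reported relative to control samples from duplicates, on a log2 fold-change scale.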

[1] = compound: Cc1cccc(CC(=O)N2CCc3c2ccc(-c2cn(C)c4ncnc(N)c24)c3F)n1
Procedure, shortened: as §1

nilotinib = compound: Cc1cn(-c2cc(NC(=O)c3ccc(C)c(Nc4nccc(-c5cccnc5)n4)c3)cc(C(F)(F)F)c2)cn1 [nilotinib]
Procedure, shortened: as §1

[2] = compound: Cc1nc(Nc2n[nH]c3c2CN(C(=O)N[C@H](CN(C)C)c2ccccc2)C3(C)C)c2sccc2n1
Procedure, shortened: as §1

dasatinib = compound: Cc1nc(Nc2ncc(C(=O)Nc3c(C)cccc3Cl)s2)cc(N2CCN(CCO)CC2)n1 [dasatinib]
Procedure, shortened: as §1

[3] = compound: Cc1ncc(-c2ccnc(Nc3ccc(S(C)(=O)=O)cc3)n2)n1C(C)C
Procedure, shortened: as §1

[4] = compound: Cn1cc(-c2ccc3c(c2)CCN3C(=O)Cc2cccc(C(F)(F)F)c2)c2c(N)ncnc21
Procedure, shortened: as §1

[5] = compound: Cn1cc(-c2ccc3nnc(C(F)(F)c4ccc5ncccc5c4)n3n2)cn1
Procedure, shortened: as §1

tipifarnib = compound: Cn1cncc1[C@@](N)(c1ccc(Cl)cc1)c1ccc2c(c1)c(-c1cccc(Cl)c1)cc(=O)n2C [tipifarnib]
Procedure, shortened: as §1

mubritinib = compound: FC(F)(F)c1ccc(/C=C/c2nc(COc3ccc(CCCCn4ccnn4)cc3)co2)cc1 [mubritinib]
Procedure, shortened: as §1

[6] = compound: NC(=O)Nc1cc(-c2cccc(F)c2)sc1C(=O)N[C@H]1CCCNC1
Procedure, shortened: as §1

[7] = compound: NC(=O)c1cnc(N[C@@H]2CCCC[C@@H]2N)nc1Nc1cccc(-n2nccn2)c1
Procedure, shortened: as §1

[8] = compound: NC1(c2ccc(-c3nc4ccn5c(=O)[nH]nc5c4cc3-c3ccccc3)cc2)CCC1
Procedure, shortened: as §1

[9] = compound: NCC(=O)Nc1ccc(-n2nc(C(F)(F)F)cc2-c2ccc3c(ccc4ccccc43)c2)cc1
Procedure, shortened: as §1

entinostat = compound: Nc1ccccc1NC(=O)c1ccc(CNC(=O)OCc2cccnc2)cc1 [entinostat]
Procedure, shortened: as §1

vorinostat = compound: O=C(CCCCCCC(=O)Nc1ccccc1)NO [vorinostat]
Procedure, shortened: as §1

citarinostat = compound: O=C(CCCCCCNC(=O)c1cnc(N(c2ccccc2)c2ccccc2Cl)nc1)NO [citarinostat]
Procedure, shortened: as §1

silmitasertib = compound: O=C(O)c1ccc2c(c1)nc(Nc1cccc(Cl)c1)c1ccncc12 [silmitasertib]
Procedure, shortened: as §1

[10] = compound: O=C1NC(=O)C(c2cnc3ccccn23)=C1c1cn2c3c(cc(F)cc13)CN(C(=O)N1CCCCC1)CC2
Procedure, shortened: as §1

[11] = compound: c1cc(OCCN2CCCCC2)cc(-c2n[nH]c3ccc(-c4nnc[nH]4)cc23)c1
Procedure, shortened: as §1

Measured: log2 fold change

CASP2 (UniProt P42575)
inactive: bafetinib 0.041 | [1] -0.035 | nilotinib -0.037 | [2] 0.076 | dasatinib -0.165 | [3] 0.114 | [4] 0.105 | [5] -0.056 | tipifarnib -0.118 | mubritinib 0.006 | [6] -0.317 | [7] -0.047 | [8] -0.099 | [9] 0.065 | entinostat 0.017 | vorinostat 0.13 | citarinostat 0.058 | silmitasertib 0.051 | [10] -0.008 | [11] -0.032

CNN2 (UniProt Q99439)
Chain of UniProt Q99439 (Q99439 whole entry, looked up): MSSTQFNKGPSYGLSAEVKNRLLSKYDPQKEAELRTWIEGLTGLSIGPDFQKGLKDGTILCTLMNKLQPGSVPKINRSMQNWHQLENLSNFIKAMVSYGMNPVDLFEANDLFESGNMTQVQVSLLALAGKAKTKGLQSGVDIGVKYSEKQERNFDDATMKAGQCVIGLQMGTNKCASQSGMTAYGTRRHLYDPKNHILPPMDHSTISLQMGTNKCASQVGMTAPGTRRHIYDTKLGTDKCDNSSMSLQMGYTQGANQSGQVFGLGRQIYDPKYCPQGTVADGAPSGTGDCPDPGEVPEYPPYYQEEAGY
inactive: bafetinib -0.001 | [1] 0.052 | nilotinib -0.075 | [2] -0.074 | dasatinib -0.14 | [3] 0.006 | [4] 0.011 | [5] 0.044 | tipifarnib -0.16 | mubritinib 0.051 | [6] -0.029 | [7] -0.031 | [8] -0.104 | [9] -0.052 | entinostat 0.08 | vorinostat 0.029 | citarinostat 0.061 | silmitasertib 0.062 | [10] -0.062 | [11] -0.026

CDK13 (UniProt Q14004)
Chain of UniProt Q14004 (Q14004 whole entry, looked up): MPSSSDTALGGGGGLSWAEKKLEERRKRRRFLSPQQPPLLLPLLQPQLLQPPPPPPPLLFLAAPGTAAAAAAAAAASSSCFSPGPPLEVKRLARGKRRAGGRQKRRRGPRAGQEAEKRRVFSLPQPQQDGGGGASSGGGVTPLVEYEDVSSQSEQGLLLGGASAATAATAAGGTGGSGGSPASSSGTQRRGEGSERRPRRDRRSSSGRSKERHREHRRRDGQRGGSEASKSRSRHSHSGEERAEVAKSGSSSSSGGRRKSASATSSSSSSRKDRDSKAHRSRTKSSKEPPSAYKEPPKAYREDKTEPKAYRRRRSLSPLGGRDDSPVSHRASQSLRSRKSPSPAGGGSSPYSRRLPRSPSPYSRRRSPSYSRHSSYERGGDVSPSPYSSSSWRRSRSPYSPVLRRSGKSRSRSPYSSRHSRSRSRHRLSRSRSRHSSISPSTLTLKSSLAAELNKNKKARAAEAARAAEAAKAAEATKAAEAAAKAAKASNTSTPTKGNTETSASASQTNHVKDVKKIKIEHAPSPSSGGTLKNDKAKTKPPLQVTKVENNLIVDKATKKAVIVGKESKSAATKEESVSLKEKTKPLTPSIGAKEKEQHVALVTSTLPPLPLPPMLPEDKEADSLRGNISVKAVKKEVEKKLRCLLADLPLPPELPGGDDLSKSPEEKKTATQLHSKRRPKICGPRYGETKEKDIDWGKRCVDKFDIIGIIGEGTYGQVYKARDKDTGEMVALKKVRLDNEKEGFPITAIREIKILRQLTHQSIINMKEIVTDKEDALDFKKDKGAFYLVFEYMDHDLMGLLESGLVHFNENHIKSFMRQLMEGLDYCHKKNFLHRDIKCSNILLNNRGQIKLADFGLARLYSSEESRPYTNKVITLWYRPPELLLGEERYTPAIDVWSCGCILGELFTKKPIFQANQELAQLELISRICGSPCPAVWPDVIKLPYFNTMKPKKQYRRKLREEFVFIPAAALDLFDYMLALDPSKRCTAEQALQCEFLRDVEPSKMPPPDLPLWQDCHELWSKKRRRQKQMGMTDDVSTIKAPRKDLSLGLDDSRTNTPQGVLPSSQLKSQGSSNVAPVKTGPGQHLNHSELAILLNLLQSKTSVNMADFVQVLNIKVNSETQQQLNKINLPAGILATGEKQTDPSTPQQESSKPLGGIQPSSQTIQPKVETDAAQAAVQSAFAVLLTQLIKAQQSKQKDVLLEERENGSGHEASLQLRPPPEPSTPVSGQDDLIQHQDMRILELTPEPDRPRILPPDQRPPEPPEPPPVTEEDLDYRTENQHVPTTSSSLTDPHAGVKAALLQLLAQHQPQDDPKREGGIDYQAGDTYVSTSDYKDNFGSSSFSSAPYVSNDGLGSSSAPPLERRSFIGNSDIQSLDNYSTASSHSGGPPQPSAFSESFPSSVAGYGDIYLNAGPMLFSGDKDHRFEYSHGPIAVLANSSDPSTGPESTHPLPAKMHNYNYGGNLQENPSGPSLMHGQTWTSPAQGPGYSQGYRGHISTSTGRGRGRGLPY
inactive: bafetinib 0.092 | [1] -0.018 | nilotinib -0.024 | [2] -0.149 | dasatinib -0.089 | [3] -0.108 | [4] -0.028 | [5] -0.098 | tipifarnib 0.069 | mubritinib 0.023 | [6] -0.032 | [7] -0.007 | [8] -0.063 | [9] 0.042 | entinostat 0 | vorinostat 0.018 | citarinostat 0.013 | silmitasertib -0.018 | [10] 0.035 | [11] -0.196

CBR1 (UniProt P16152)
Chain of UniProt P16152 (P16152 whole entry, looked up): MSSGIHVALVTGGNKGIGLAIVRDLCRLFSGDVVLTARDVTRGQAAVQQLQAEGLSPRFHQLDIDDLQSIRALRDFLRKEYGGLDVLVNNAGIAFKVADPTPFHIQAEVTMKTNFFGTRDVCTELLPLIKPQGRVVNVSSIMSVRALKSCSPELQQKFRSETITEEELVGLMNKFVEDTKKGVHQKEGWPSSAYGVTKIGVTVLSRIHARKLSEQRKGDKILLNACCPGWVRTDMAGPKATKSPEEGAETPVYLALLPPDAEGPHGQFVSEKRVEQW
inactive: bafetinib 0 | [1] 0.011 | nilotinib -0.012 | [2] 0.003 | dasatinib -0.02 | [3] 0.022 | [4] 0.081 | [5] -0.031 | tipifarnib -0.044 | mubritinib -0.01 | [6] -0.002 | [7] 0.025 | [8] -0.029 | [9] 0.037 | entinostat -0.008 | vorinostat -0.041 | citarinostat 0.033 | silmitasertib -0.011 | [10] -0.039
active: [11] 0.235

CNOT4 isoform 6 (UniProt O95628)
Chain of UniProt O95628 (O95628 whole entry, looked up): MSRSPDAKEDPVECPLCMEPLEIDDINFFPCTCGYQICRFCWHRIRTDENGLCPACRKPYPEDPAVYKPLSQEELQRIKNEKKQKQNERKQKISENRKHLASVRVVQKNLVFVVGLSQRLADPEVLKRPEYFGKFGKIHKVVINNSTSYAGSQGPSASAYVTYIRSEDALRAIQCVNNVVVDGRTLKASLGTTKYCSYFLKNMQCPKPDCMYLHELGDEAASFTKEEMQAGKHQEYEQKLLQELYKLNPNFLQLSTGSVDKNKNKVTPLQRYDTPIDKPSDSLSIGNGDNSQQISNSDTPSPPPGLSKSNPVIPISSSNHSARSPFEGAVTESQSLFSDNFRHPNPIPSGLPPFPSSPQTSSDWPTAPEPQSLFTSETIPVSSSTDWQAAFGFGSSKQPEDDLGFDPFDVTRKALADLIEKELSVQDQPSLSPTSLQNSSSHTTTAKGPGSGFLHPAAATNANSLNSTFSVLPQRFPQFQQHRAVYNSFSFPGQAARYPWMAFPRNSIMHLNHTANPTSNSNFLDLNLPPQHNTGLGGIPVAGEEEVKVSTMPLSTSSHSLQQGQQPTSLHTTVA
inactive: bafetinib -0.088 | [1] -0.036 | nilotinib -0.024 | [2] -0.042 | dasatinib -0.034 | [3] -0.003 | [4] 0.021 | [5] 0.033 | tipifarnib 0.027 | mubritinib 0.023 | [6] 0.033 | [7] -0.046 | [8] -0.074 | [9] -0.026 | entinostat -0.009 | vorinostat 0.052 | citarinostat 0.038 | silmitasertib 0.023 | [10] -0.043 | [11] -0.037

COX5B (UniProt P10606)
inactive: bafetinib -0.032 | [1] 0.013 | nilotinib 0.026 | [2] 0.011 | dasatinib 0.105 | [3] -0.043 | [4] 0.134 | [5] 0.221 | tipifarnib -0.108 | mubritinib 0.024 | [6] 0.041 | [7] 0.031 | [8] 0.053 | [9] -0.015 | entinostat -0.006 | vorinostat -0.151 | citarinostat 0.02 | silmitasertib -0.04 | [10] -0.131 | [11] 0.034

CHP1 (UniProt Q99653)
inactive: bafetinib 0 | [1] -0.087 | nilotinib 0.014 | [2] 0.019 | dasatinib 0.042 | [3] 0.004 | [4] 0.043 | [5] -0.116 | tipifarnib 0.072 | mubritinib 0.037 | [6] -0.1 | [7] 0.014 | [8] -0.104 | [9] 0.19 | entinostat -0.012 | vorinostat -0.066 | citarinostat 0.001 | silmitasertib 0.061 | [10] -0.054 | [11] 0.011

CSNK1D (UniProt P48730)
Chain of UniProt P48730 (P48730 whole entry, looked up): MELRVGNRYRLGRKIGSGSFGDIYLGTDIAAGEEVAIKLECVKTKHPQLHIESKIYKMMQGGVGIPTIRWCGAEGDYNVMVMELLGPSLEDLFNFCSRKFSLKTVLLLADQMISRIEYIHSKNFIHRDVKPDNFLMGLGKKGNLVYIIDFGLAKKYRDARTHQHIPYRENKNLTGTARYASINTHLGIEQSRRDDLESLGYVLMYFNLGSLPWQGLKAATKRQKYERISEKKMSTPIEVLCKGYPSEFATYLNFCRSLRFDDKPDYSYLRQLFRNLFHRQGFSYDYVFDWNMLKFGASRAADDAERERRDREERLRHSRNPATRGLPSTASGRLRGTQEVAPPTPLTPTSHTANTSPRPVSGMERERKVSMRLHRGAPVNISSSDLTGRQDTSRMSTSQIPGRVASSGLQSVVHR
inactive: bafetinib 0.1 | [1] 0.064 | nilotinib -0.025 | [2] 0.073 | dasatinib 0.119 | [3] 0.241 | [4] -0.083 | [5] -0.042 | tipifarnib 0.051 | mubritinib -0.148 | [6] -0.043 | [7] 0.185 | [8] 0.106 | [9] -0.02 | entinostat -0.062 | vorinostat 0 | citarinostat -0.025 | silmitasertib 0.054 | [10] 0.107 | [11] 0.173

CBS (UniProt P35520)
Chain of UniProt P35520 (P35520 whole entry, looked up): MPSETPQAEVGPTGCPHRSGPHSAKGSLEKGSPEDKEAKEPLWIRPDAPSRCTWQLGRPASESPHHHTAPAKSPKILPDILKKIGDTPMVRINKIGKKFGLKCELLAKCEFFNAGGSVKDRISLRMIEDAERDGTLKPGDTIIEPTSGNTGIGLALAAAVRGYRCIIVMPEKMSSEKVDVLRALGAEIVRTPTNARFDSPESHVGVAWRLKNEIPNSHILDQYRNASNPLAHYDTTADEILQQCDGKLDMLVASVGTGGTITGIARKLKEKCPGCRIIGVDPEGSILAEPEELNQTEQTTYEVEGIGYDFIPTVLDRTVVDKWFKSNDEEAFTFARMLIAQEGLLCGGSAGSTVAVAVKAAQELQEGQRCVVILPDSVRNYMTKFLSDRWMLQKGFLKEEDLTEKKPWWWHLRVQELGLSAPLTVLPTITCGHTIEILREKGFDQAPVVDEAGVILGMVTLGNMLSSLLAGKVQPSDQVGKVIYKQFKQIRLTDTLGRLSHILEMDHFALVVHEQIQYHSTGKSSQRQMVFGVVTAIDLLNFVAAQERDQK
inactive: bafetinib -0.031 | [1] -0.029 | nilotinib 0.025 | [2] -0.012 | dasatinib 0.018 | [3] -0.003 | [4] 0.079 | [5] 0.035 | tipifarnib -0.023 | mubritinib 0.056 | [6] -0.008 | [7] 0.006 | [8] -0.025 | [9] 0.016 | entinostat -0.033 | vorinostat -0.031 | citarinostat -0.058 | silmitasertib -0.038 | [10] -0.027 | [11] 0.027

CASC3 (UniProt O15234)
Chain of UniProt O15234 (O15234 whole entry, looked up): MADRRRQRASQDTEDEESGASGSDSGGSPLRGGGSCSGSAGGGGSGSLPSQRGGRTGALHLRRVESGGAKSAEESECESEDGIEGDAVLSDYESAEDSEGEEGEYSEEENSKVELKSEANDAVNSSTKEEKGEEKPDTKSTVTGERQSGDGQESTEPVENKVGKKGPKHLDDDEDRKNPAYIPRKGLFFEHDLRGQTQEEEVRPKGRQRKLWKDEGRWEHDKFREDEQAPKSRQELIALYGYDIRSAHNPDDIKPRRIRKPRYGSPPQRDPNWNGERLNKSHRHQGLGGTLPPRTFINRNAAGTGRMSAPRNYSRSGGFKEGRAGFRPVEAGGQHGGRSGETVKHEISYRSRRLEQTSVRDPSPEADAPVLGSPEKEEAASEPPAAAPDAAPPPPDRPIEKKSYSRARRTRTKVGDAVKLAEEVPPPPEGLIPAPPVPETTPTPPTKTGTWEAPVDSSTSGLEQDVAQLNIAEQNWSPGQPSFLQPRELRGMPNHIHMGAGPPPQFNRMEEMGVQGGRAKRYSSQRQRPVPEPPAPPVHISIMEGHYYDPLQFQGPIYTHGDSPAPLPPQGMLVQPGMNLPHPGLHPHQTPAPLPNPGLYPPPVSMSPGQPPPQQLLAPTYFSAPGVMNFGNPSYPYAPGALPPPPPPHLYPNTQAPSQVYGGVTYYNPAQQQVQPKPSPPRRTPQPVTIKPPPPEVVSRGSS
inactive: bafetinib -0.064 | [1] -0.069 | nilotinib -0.064 | dasatinib 0.031 | [4] -0.079 | [5] -0.069 | tipifarnib 0.004 | mubritinib 0.084 | [6] 0.015 | [7] 0.238 | [8] -0.01 | [9] 0.001 | entinostat -0.039 | vorinostat -0.072 | citarinostat 0 | silmitasertib 0.054 | [10] 0.24 | [11] -0.133
active: [2] 0.481 | [3] 0.511

CAD (UniProt P27708)
inactive: bafetinib 0.011 | [1] 0.06 | nilotinib -0.095 | [2] -0.008 | [3] 0.081 | [4] -0.012 | [5] -0.097 | tipifarnib -0.032 | mubritinib -0.006 | [6] 0.033 | [7] -0.014 | [8] -0.145 | [9] 0.008 | entinostat -0.026 | vorinostat 0.088 | citarinostat 0.014 | silmitasertib 0.003 | [10] 0.108 | [11] -0.141
active: dasatinib -0.386

CNTN4 (UniProt Q8IWV2)
inactive: bafetinib -0.109 | [1] 0.008 | nilotinib 0.06 | [2] 0.01 | dasatinib 0.003 | [3] -0.13 | [4] 0.131 | [5] 0.032 | tipifarnib -0.097 | mubritinib 0.224 | [6] 0.016 | [7] -0.056 | [8] 0.614 | [9] -0.085 | entinostat -0.106 | vorinostat 0.017 | citarinostat 0.141 | silmitasertib -0.197 | [10] -0.18 | [11] 0.088

CSTF2 (UniProt P33240)
Chain of UniProt P33240 (P33240 whole entry, looked up): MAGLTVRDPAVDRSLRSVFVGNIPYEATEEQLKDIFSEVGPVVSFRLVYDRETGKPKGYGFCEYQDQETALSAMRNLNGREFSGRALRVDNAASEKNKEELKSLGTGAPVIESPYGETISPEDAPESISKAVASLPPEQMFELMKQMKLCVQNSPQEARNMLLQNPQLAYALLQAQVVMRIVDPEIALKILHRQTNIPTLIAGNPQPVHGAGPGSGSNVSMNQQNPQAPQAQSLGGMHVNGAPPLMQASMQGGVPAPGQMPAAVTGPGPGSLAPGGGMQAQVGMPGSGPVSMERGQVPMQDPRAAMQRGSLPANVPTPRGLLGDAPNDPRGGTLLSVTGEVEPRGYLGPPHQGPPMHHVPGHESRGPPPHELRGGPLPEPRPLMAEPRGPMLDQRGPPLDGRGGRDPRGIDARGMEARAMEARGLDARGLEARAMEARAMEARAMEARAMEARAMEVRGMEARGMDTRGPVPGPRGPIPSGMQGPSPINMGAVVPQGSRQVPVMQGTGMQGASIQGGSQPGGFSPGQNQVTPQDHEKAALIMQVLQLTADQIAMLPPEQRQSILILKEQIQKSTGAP
inactive: bafetinib -0.05 | [1] -0.061 | nilotinib -0.029 | [2] 0.074 | dasatinib 0.007 | [3] 0.047 | [4] -0.011 | [5] -0.014 | tipifarnib 0.028 | mubritinib -0.046 | [6] 0.015 | [7] -0.054 | [8] 0.086 | [9] -0.031 | entinostat -0.028 | vorinostat -0.08 | citarinostat -0.011 | silmitasertib 0.07 | [10] -0.049 | [11] -0.042

CDC26 (UniProt Q8NHZ8)
Chain of UniProt Q8NHZ8 (Q8NHZ8 whole entry, looked up): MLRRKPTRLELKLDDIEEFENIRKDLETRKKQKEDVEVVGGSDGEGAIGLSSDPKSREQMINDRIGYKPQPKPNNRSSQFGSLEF
active: [9] 0.704
inactive: bafetinib -0.034 | [1] 0.162 | nilotinib -0.011 | [2] -0.059 | dasatinib 0.143 | [3] 0.029 | [4] 0.179 | [5] -0.027 | tipifarnib 0.131 | mubritinib -0.028 | [6] 0.034 | [7] 0.352 | [8] 0.152 | entinostat 0.097 | vorinostat 0.019 | citarinostat -0.025 | silmitasertib -0.003 | [10] 0.007 | [11] -0.003

CRK (UniProt P46108)
inactive: [1] -0.02 | [2] -0.136 | [3] 0.036 | [4] -0.007 | [5] 0.03 | tipifarnib 0.026 | mubritinib 0.075 | [7] 0.004 | [8] -0.063 | [9] -0.011 | entinostat 0.026 | vorinostat -0.002 | citarinostat 0.061 | silmitasertib 0.062 | [10] -0.016 | [11] -0.016
active: bafetinib -0.586 | nilotinib -0.826 | dasatinib -0.883 | [6] -0.81

Source: the supplement of paper PMC10849652
